The entries come from a sample that favours hits as a whole.
Ba CapD inh: blocks the Bacillus anthracis CapD enzyme; purified CapD enzyme, fluorescence intensity read-out; hits give low values; z-score (no concentration beside the values); 140,000 compounds, 0.23% hits; AID 492967; in the data active means z-score mostly below about -2.9, no sharp cut-off; inactive means mostly above about -1.9
Active calls of the source: *; ! = a repeat was not active.

SMILES | Ba CapD inh
N#C/C(=C\c1cccc(Cl)c1)C(=O)C1CC1 | 0.495
C/C(=N\O)c1sc2ccccc2c1C | -0.7
COc1cc(NS(=O)(=O)c2ccc3c(c2)CCN3C(=O)CCC(=O)O)c(C(=O)O)cc1OC | -4.28*
COC(=O)C(=C/C=C/c1ccccc1)C(=O)OC | -4.48*
CC(N)CCCC(C)(C)O (stereo not given) | -4.07*!
Oc1c(C(c2ccccn2)N2CCCCC2)ccc2cccnc12 (stereo not given) | -3.81
CCOc1cc2c(cc1OCC)C1C(C(=O)N3CCCC3)c3ccccc3C(=O)N1CC2 (stereo not given) | 0.445
Nc1ccc(Cc2ccc(N)c(N)c2)cc1N | 2.58
N#C/C(C(=S)Nc1ccccc1)=C(/N)N1CCN(c2ccccc2)CC1 | -0.96
Cn1cccc1/C=C1\CS/C(=C\c2cccn2C)C1=O | -0.27
c1cncc(-c2ncc(-c3ccncc3)c(-c3ccncc3)n2)c1 | -0.42
Cc1ccc(S(=O)(=O)c2nc(C)oc2N(C)C)cc1 | -3*
CN(C)/C=C/C=C/c1cc(=O)cc(/C=C/C=C/N(C)C)o1 | -14.6*
CCOc1ccc(-c2cc(C(N)=O)on2)cc1 | -0.865
COc1cccc(-c2nc3c(c(SC)n2)Cc2c(CO)cnc(C)c2O3)c1 | 0.155
Cc1ccc(S(=O)(=O)CCc2nc(S(=O)(=O)c3ccc(C)cc3)c(N(C)C)o2)cc1 | -0.37
Cc1c(C(=O)/C=C/N(C)C)nnn1-c1ccc(F)c(Cl)c1 | -1.19
Cc1c(C(=O)/C=C/N(C)C)nnn1-c1ccc(Cl)c(Cl)c1 | 0.09
COc1cc(/C=C2\N=C(c3ccc(OC)c([N+](=O)[O-])c3)OC2=O)ccc1OC(C)=O | -0.735
CC1CC(C)CN(C(=O)c2cccs2)C1 (stereo not given) | 0.025
CCCN1C/C(=C/c2ccsc2)C(=O)/C(=C/c2ccsc2)C1 | -4.72*
CNc1cc(C#N)c2cc(Br)ccc2n1 | 0.775
COc1ccc(N=Cc2c(O)[nH]c(=S)[nH]c2=O)cc1 | 0.11
Cc1ccc(S(=O)(=O)c2nc(Nc3nccs3)sc2Cl)cc1 | -5.1*
CN(CCO)c1ccc(C(F)(F)F)cn1 | 3.45
SMILES | Ba CapD inh
COc1ccccc1NC(=O)/C=C/c1ccccc1 | -0.55
Cc1ccc(S(=O)(=O)c2nc(NC3CCS(=O)(=O)C3)sc2Cl)cc1 (stereo not given) | 0.27
CC1CCCCN1S(=O)(=O)c1ccc(CN2C(=O)c3cccnc3C2=O)s1 (stereo not given) | 0.14
O=c1[nH]c2c(s1)C(c1ccccc1)C1C3CCC(C3)C1S2 (stereo not given) | -0.125
Cc1ccc(C(=O)O)cc1-n1c(C)ccc1C | -2.02
COc1ccccc1C(=O)NNC(=O)c1cc2ccccc2n1C | 0.51
O=C(O)Cn1ncc2c1-c1ccoc1CC2 | -1.43
Cc1nc2ncnn2c(C)c1CCC(=O)NCc1ccc(F)cc1 | 0.25
O=C(COC(=O)c1cccc(N2C(=O)C3C4C=CC(C4)C3C2=O)c1)c1ccccc1 (stereo not given) | -0.515
CSC1=NC(=Nc2ccccc2C)C2(CCC(C(C)(C)C)CC2)N1c1ccc(Cl)cc1 (stereo not given) | -0.14
COC(=O)C1=CN(N(C(C)=O)C(C)=O)C(=O)CC1 | -9.17*
Cc1cc(/C=C2\C(=O)NC(=O)N(c3ccc(Br)cc3)C2=O)c(C)n1-c1cc(C(=O)O)cc(C(=O)O)c1 | -0.935
CNc1nc(N2CCCC2)ncc1F | 7.2
Cc1ccc(S(=O)(=O)c2c(C)cc(-c3ccccc3)nc2Cl)cc1 | 3.33
COc1ccccc1CNC(=O)c1ccc(-n2cc(-c3ccncc3)cn2)cc1 | 0.335
CC(C(=O)Nc1ccccc1)C(=O)Nc1ccccc1 | -0.065
OCC1OC(Nc2ccccn2)C(O)C(O)C1O (stereo not given) | -0.04
COc1ccc2cc(C(=O)Nc3ccc(Cl)cc3)c(=Nc3ccc(C(=O)O)cc3)oc2c1 | 0.62
Oc1c(C(c2ccccc2Cl)N2CCCCC2)ccc2cccnc12 (stereo not given) | 61
CCSc1nnc(NC(=O)c2ccc3ccccc3c2)s1 | 0.995
CCOC(=O)c1sc2nc(SCC#N)n(Cc3ccco3)c(=O)c2c1C | 4.04
CC1C/C(=C/c2ccco2)C(C)N(C)C1 (stereo not given) | -5.18*
Cc1ccc(/C=C2/SC(=S)N(CCC(=O)N3CCOCC3)C2=O)cc1 | -2.58*
N#Cc1c(-c2cccs2)[nH]c(=S)[nH]c1=O | -1.22
Brc1ccc(-n2cnnc2)cc1 | 0.02
SMILES | Ba CapD inh
CC(C)c1ccc(S(=O)(=O)Nc2ccc(O)c(Cl)c2)cc1 | -0.455
CCOc1ccc2sc(C=NCCCOC)c(O)c2c1 | -2.06
O=C1/C(=C\O)CCc2occc21 | -8.14*
O=c1[nH]cnc2c1sc(=S)n2-c1ccccc1 | -5.43*!
Cc1cc2c(n1-c1ccc(C(=O)O)cc1)CCCC2 | -7.48*
CC(C)(C)c1cc(OC(=O)c2ccc(Cl)cc2Cl)c(C(C)(C)C)cc1OC(=O)c1ccc(Cl)cc1Cl | 0.215
CN(C)/C=C/C(=O)c1ccc(S(=O)(=O)c2ccccc2)cc1 | -1.3
O=C(O)CC(CC(=O)Oc1ccc(F)cc1)c1ccc(Cl)cc1Cl (stereo not given) | 0.515
Cc1ccc(/C=C2\N=C(c3ccccc3)OC2=O)o1 | -2.71
Cc1ccc(-n2c(C)cc(C(=O)O)c2C)cc1 | -1.06
Cc1ccc(/C=C2/SC(=O)N(CCC(=O)N3CCN(C)CC3)C2=O)cc1 | -0.82
CN(C)/C=C/C(=O)c1ccc2c(c1)CCO2 | -6.09*
Cc1ccc(N2C(=O)/C(=C\c3ccc(-c4ccccc4C(=O)O)o3)C(=O)NC2=S)cc1 | 3
CC(C)OCCn1cnc2sc3c(c2c1=O)CCCC3 | 0.385
Cc1c(-c2csc(CS(=O)(=O)C(C)(C)C)n2)sc2ccccc12 | -0.895
COc1ccc(/C=C2/SC(=S)N(CCC(=O)N3CCN(C4=NC(=O)/C(=C\c5ccc(C)cc5)S4)CC3)C2=O)cc1 | -0.375
COC(=O)c1ccc(NC(=O)c2cc(-c3cccc(OC)c3)nc3ccccc23)cc1 | 0.5
CN1CCN(C(c2ccccn2)c2cc(Cl)c3cccnc3c2O)CC1 (stereo not given) | -8.05*
N#Cc1c(-c2ccccc2)[nH]c(=S)[nH]c1=O | -6.12*
CCOC(=O)c1cc2cccc(NS(=O)(=O)c3ccc(C(C)(C)C)cc3)c2[nH]1 | -0.165
O=C1OC(c2ccccc2)=N/C1=C\C=C\c1ccccc1 | -0.44
Cc1cc(C(=O)O)ccc1-n1c(C)ccc1C | -0.395
Nc1sc2c(c1C(=O)Nc1ccc(Cl)cc1)CCC2 | -0.005
CCN1C(=O)c2ccc(C(=O)Nc3ccc(C(=O)O)cc3)cc2C1=O | -0.205
CN(C1CCN(Cc2c(Cl)cccc2Cl)C1)S(=O)(=O)c1ccc(F)c(F)c1 (stereo not given) | 0.455
SMILES | Ba CapD inh
Cc1cc(C)c(C#N)c(SCC(=O)N(Cc2ccccc2)Cc2ccccc2)n1 | -0.415
Cc1c(C(=O)/C=C/N(C)C)nnn1-c1ccccc1 | -5.5*
NC(=O)c1cc(-c2ccc3c(c2)OCO3)no1 | -0.575
CCCCOC(=O)c1ccc(NCN2C(=O)S/C(=C\c3ccc(O)c(OC)c3)C2=O)cc1 | -0.65
CC1(C)Cc2ccccc2-c2nc(-c3ccccc3)n(N)c(=O)c21 | -0.49
O=C(Nc1ccc(OC(F)(F)F)cc1)c1cc([N+](=O)[O-])ccc1N1CCN(Cc2ccccc2)CC1 | -0.735
CN1C(=O)/C(=C/c2cn(CC(=O)N3CCCC3)c3ccccc23)C(=O)NC1=S | -0.425
CCCN1CCC(NC(C)CCCC(C)(C)O)CC1 (stereo not given) | -0.395

Assay outcomes (PubChem)
